Measured values from PubChem BioAssay.
The source made the active and inactive calls. Unless noted, the rule behind the calls is not given here.

Key:
[1] = compounds binding Alexa647 anti-His antibody – biochemical, small-molecule microarray, 635 nm fluorescence, artefact control for SMM control protein annotation, primary screen (AID 1128); conditions: higher = more signal;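 note: score merges feature fluorescence with signal-to-noise for each printed compound spot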
[2] = tested on: Human papillomavirus type 1a E7 protein (residues 1-88); test: HPV1a E7 small-molecule binders, primary screen, biochemical, small-molecule microarray, residues 1-88, 635 nm (AID 1129); conditions: small-molecule microarray binding, fluorescence 635 nm; higher = more signal
[3] = biological target: Focal adhesion kinase 1 (Homo sapiens) (UniProt Q05397); test: PTK2 protein binding on printed compound slides – biochemical, small-molecule microarray, 635/667 nm fluorescence, BSA, DTT, primary screen (AID 1130); conditions: 635 nm fluorescence, higher = more signal;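 note: composite of spot emission at 667 nm and signal to noise over triplicate slides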
[4] = tested on: Fibrinogen (Alexa647-labelled); test: Alexa647-fibrinogen binding to printed small molecules – biochemical, small-molecule microarray, 635/667 nm fluorescence, artefact control for SMM control-protein annotation, profiling panel (AID 1131); conditions: fibrinogen-A647 binding fluorescence, higher = more signal;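 note: z-score merges 667 nm fluorescence with per-spot signal-to-noise over triplicate slides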
[5] = biological target: Follistatin (Homo sapiens) (UniProt P19883); test: FST protein binding to printed compounds – biochemical, small-molecule microarray, 635/667 nm fluorescence, primary screen (AID 1132); conditions: 635 nm fluorescence, higher = more signal
[6] = biological target: Fibroblast growth factor 2 (Homo sapiens) (UniProt P09038); test: basic fibroblast growth factor binding to printed compounds – biochemical, small-molecule microarray, 635/667 nm fluorescence, primary screen (AID 1133); conditions: FGF2, fluorescence 635/667, higher = more signal
[7] = JC-1 mitochondrial potential readout, lung cancer cells – cell-based, A549, JC-1 fluorescence, basal, 24 h, 100 nL, profiling panel (AID 1138); conditions: higher = more signal;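 note: A549 lung adenocarcinoma cells under basal conditions with no added stimulus; test concentration not given here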
[8] = tested on: Lefty1; test: Lefty1 protein binding to printed compounds – biochemical, small-molecule microarray, 635/667 nm fluorescence, primary screen (AID 1139); conditions: fluorescence 635/667, higher = more signal
[9] = tested on: wheat germ agglutinin (Triticum aestivum), Alexa647-labelled; test: Alexa647-WGA lectin binding to printed small molecules – biochemical, small-molecule microarray, 635/667 nm fluorescence, artefact control for SMM control-protein annotation, profiling panel (AID 1140); conditions: WGA-A647 binding, 635 nm fluorescence, higher = more signal;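 note: score merges 667 nm feature emission with signal to noise over triplicate slides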
[10] = biological target: Luciferin 4-monooxygenase (Photinus pyralis) (UniProt P08659); test: inhibition of purified Photinus pyralis luciferase – biochemical, luminescence, purified enzyme, 2006 set, primary screen (AID 1141); conditions: purified firefly luciferase, SteadyGlo luminescence, 30 min; higher = more signal, called active from +8 up or from −8 down;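 note: cell-free assay with purified firefly luciferase at 100 ng per well in PBS; test concentration not given here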
[11] = tested on: Wnt5a (protein binding on small-molecule microarray); test: small molecules binding Wnt5a protein – biophysical, small-molecule microarray, 635/667 nm fluorescence, primary screen (AID 1142); conditions: 635 nm fluorescence, higher = more signal;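 note: fluorescence read at 667 nm with signal to noise per printed feature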
[12] = ATP-based viability of Huh7 replicon cells – cell-based, CellTiter-Glo luminescence, basal, 48 h, cytotoxicity control for HCV replication inhibitor project, primary screen (AID 1143); conditions: higher = more signal, called active from +8 up or from −8 down;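 note: Huh7 hepatoma cells carrying a hepatitis C replication reporter with no stimulus; test concentration not given here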
[13] = Pseudomonas biofilm growth suppression – PAO1 strain, BacTiter-Glo luminescence, LB-PBS, primary screen (AID 1144); conditions: P. aeruginosa PAO1 biofilm, 12 h, higher = more signal
[14] = basal CRE-LacZ reporter activity in PC12 – cell-based, unstimulated, primary screen (AID 1145); conditions: no forskolin, luminescence, 4.5 h, higher = more signal, called active from +8 up or from −8 down
[15] = forskolin-driven CRE-LacZ activity in PC12 – cell-based, CRE-LacZ reporter, forskolin-stimulated, primary screen (AID 1146); conditions: luminescence, 4.5 h, higher = more signal, called active from +8 up or from −8 down;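 note: PC12 cells with 6xCRE LacZ reporter stimulated by forskolin 10 µM; beta-galactosidase reporter signal reflecting CREB driven transcription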
[16] = biological target: Streptavidin (Streptomyces avidinii) (UniProt P22629); test: compounds binding control protein streptavidin – biophysical, small-molecule microarray, 635/667 nm fluorescence, artefact control for SMM compound annotation, primary screen (AID 1147); conditions: higher = more signal;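 note: signal reflects streptavidin binding to arrayed compounds as a control protein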
[17] = probe aInhba binding on compound microarray – biochemical, small-molecule microarray, 635/667 nm fluorescence, primary screen (AID 1148); conditions: higher = more signal;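 note: score merges 667nm spot fluorescence with signal-to-noise for antibody binding to printed compounds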
[18] = biological target: Torsin-1A (Homo sapiens) (UniProt O14656); test: TOR1A wild-type binding on microarray – cell lysate, small-molecule microarray, lysate, 635/667 nm, primary screen (AID 1149); conditions: COS7 hTOR1A-WT lysate, 635 nm fluorescence, higher = more signal
[19] = biological target: Torsin-1A (Homo sapiens) (UniProt O14656); test: torsin A mutant lysate binding on microarrays – cell lysate, small-molecule microarray, COS7 lysate, 635/667 nm fluorescence, primary screen (AID 1150); conditions: COS7 hTOR1A mutant lysate, 635 nm fluorescence, higher = more signal;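 note: score pools 667 nm emission and signal to noise measuring lysate protein binding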
[20] = tested on: Sonic hedgehog protein (Shh); test: Sonic hedgehog microarray binding compounds – biochemical, small-molecule microarray, 635/667 nm fluorescence, primary screen (AID 1151); conditions: 635 nm fluorescence, higher = more signal;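 note: Shh protein binding to compounds spotted on small-molecule microarray slides; score combines spot fluorescence intensity with signal-to-noise across triplicate slides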

Sequence of Fibroblast growth factor 2 (Homo sapiens) (P09038 whole entry, looked up): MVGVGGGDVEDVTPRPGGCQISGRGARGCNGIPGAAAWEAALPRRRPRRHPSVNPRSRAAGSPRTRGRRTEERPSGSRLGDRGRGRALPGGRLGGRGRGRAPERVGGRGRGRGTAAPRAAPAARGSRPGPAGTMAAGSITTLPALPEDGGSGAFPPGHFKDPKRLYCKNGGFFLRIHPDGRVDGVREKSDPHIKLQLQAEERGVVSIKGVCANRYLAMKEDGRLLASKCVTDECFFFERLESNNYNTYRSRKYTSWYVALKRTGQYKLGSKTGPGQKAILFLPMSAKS
Sequence of Luciferin 4-monooxygenase (Photinus pyralis) (P08659 whole entry, looked up): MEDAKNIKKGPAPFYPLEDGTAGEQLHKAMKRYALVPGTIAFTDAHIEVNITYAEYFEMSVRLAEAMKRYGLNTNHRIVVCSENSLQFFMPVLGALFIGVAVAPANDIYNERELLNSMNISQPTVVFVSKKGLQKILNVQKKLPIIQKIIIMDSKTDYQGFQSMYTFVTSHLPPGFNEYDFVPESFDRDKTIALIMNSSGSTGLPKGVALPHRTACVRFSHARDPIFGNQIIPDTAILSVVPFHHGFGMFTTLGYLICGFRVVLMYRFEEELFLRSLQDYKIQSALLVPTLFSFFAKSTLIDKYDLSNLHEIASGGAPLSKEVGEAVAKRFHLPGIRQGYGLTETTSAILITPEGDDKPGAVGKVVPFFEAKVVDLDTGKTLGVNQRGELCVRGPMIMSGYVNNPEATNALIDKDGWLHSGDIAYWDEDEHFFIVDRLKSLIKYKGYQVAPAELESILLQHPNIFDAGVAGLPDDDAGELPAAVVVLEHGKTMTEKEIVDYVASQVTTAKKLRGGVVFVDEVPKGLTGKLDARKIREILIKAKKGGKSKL
Sequence of Focal adhesion kinase 1 (Homo sapiens) (Q05397 whole entry, looked up): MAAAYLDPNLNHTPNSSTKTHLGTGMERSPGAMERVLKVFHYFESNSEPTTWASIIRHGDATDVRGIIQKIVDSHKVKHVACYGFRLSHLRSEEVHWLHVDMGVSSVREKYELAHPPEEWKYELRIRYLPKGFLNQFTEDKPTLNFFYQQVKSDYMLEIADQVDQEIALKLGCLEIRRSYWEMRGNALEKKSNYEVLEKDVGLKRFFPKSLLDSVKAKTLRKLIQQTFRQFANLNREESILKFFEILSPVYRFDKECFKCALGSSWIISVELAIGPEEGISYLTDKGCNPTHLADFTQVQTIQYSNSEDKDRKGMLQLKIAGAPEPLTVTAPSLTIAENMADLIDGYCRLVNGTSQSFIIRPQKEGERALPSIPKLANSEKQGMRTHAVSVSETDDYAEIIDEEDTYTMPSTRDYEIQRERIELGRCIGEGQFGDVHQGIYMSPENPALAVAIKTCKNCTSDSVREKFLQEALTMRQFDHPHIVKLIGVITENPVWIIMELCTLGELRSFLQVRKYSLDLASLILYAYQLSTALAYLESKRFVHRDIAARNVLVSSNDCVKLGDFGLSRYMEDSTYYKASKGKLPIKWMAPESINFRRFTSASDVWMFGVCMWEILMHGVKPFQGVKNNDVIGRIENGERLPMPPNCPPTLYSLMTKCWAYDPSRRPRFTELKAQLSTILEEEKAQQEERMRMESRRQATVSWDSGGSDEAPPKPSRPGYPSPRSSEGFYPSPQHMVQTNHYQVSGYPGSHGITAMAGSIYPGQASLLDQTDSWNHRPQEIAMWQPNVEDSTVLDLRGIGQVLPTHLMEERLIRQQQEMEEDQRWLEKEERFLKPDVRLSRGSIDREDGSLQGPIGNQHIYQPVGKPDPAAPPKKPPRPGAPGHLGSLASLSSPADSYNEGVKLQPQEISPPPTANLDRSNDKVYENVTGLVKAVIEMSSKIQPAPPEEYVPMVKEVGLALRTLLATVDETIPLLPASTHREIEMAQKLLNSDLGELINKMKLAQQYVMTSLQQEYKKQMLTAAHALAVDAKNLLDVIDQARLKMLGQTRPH
Sequence of Follistatin (Homo sapiens) (P19883 whole entry, looked up): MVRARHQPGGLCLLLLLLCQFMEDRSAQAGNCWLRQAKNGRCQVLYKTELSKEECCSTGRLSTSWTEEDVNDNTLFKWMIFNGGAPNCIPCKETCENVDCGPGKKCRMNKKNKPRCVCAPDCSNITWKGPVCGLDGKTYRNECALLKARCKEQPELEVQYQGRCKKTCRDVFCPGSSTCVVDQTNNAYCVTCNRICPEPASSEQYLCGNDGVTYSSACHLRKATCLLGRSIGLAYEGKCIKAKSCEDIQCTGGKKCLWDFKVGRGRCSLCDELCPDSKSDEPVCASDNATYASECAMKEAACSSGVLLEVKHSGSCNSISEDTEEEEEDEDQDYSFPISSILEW
Sequence of Torsin-1A (Homo sapiens) (O14656 whole entry, looked up): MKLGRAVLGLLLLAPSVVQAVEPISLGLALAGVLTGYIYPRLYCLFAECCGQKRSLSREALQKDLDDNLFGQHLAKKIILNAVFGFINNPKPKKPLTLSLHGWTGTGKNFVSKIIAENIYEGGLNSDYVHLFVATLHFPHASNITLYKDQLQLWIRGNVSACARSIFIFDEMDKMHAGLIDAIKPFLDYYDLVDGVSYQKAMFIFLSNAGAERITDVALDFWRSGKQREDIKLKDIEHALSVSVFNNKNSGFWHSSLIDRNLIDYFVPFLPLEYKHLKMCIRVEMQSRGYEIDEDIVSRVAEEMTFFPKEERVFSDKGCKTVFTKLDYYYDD
Sequence of Streptavidin (Streptomyces avidinii) (P22629 whole entry, looked up): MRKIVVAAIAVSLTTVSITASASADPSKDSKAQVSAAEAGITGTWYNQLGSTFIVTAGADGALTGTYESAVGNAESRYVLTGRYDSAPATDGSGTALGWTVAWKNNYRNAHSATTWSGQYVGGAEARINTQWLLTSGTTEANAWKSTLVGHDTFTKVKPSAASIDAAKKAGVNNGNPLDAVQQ

| SMILES | composite z-score [1] | composite z-score [2] | composite z-score [3] | composite z-score [4] | composite z-score [5] | composite z-score [6] | z-score [7] | composite z-score [8] | composite z-score [9] | z-score [10] | composite z-score [11] | z-score [12] | z-score [13] | z-score [14] | z-score [15] | composite z-score [16] | composite z-score [17] | composite z-score [18] | composite z-score [19] | composite z-score [20] |
| --- | --- | --- | --- | --- | --- | --- | --- | --- | --- | --- | --- | --- | --- | --- | --- | --- | --- | --- | --- | --- |
| CCN1C(=O)[C@H]2[C@H]3[C@H](O)[C@H](O)CC(=NOCc4ccccc4)[C@H]3CC[C@H]2C1=O | -0.364 | 0.359 | 0.155 | 0.443 | 0.213 | 0.22 | -0.442 | 0.228 | -0.077 | 0.243 (inactive) | -0.0887 | 0.856 (inactive) | -0.784 (inactive) | 0.25 (inactive) | -0.332 (inactive) | 0.201 | -0.189 | 0.171 | 0.46 | 0.109 |
| O=C1C[C@@H](O)[C@@H](O)[C@@H]2[C@@H]3C(=O)N(c4ccc(F)cc4F)C(=O)[C@@H]3CC[C@@H]12 | 0.408 | 0.709 | -0.246 | -0.518 | 0.312 | 0.294 | 0.245 | 0.379 | 0.044 | -0.9 (inactive) | -0.0711 | 0.988 (inactive) | -0.356 (inactive) | 0.792 (inactive) | -0.0611 (inactive) | 0.254 | -0.0887 | 0.243 | 0.149 | 0.786 |
| CO[C@H]1COC(=O)[C@@H]2CCCN2C(=O)CC=C[C@@H](C)[C@H](OC)COC(=O)CC=C[C@@H]1C | -0.287 | -0.52 | -0.0405 | -0.624 | 1.36 | 1.21 | 1.59 | 1.62 | -0.705 | -1.87 (inactive) | 0.191 | -1.32 (inactive) | -1.11 (inactive) | 2.42 (inactive) | 0.104 (inactive) | -0.689 | -0.0858 | 1.49 | 1.27 | 1.98 |
| CCOC(=O)CCN1C(=O)[C@H]2[C@H]3[C@H](O)[C@H](O)CC(=NOCc4ccccc4)[C@@H]3CC[C@H]2C1=O | -0.261 | 0.717 | 0.163 | 0.983 | 0.722 | 0.383 | -0.217 | 0.963 | -0.0855 | 0.883 (inactive) | -0.0682 | -1.25 (inactive) | 0.324 (inactive) | -0.294 (inactive) | 0.0433 (inactive) | 0.115 | -0.186 | 0.434 | 0.496 | 0.612 |
| COc1ccc([Si](C)(C)[C@@H]2[C@@H](CC(=O)N3CCC[C@H]3CO)O[C@]3(C(=O)N(Cc4cccc(N5CCC5=O)c4)c4ccccc43)[C@H]2C)cc1 | 0.97 | 1.18 | 0.418 | 0.809 | 0.907 | 0.402 | 1.04 | 0.917 | 0.81 | -1.69 (inactive) | -0.071 | -3.38 (inactive) | -1.54 (inactive) | 0.772 (inactive) | -0.662 (inactive) | 1.56 | 0.3 | 0.511 | 0.413 | 2 |
| CC(C)(C)N1C(=O)[C@H]2[C@H]3[C@H](O)[C@H](O)CC(=NO[C@@H]4O[C@H](CO)[C@@H](O)[C@H](O)[C@H]4O)[C@@H]3CC[C@H]2C1=O | 1.14 | 1.08 | 1.04 | 0.747 | 1.09 | 0.762 | -0.0208 | 1.13 | 0.398 | 0.0997 (inactive) | 0.324 | -2.45 (inactive) | 0.0108 (inactive) | 0.518 (inactive) | 0.217 (inactive) | -0.223 | 0.0051 | 0.217 | 0.254 | 1.53 |
| O=C1C[C@]2(c3ccc([N+](=O)[O-])cc3)C(=O)N(CCN3CCOCC3)c3cc(CO)ccc3[C@H]2N1CC12CC3CC(CC(C3)C1)C2 | -0.585 | 0.275 | 0.0816 | -0.724 | -0.377 | -1.54 | -0.869 | -0.424 | 0.551 | 0.959 (inactive) | -0.433 | -1.04 (inactive) | -0.954 (inactive) | 0.324 (inactive) | 0.247 (inactive) | -0.0783 | -0.122 | -0.967 | -0.862 | -0.509 |
| CC(C)c1ccc(NN2C(C(O)c3ccc4c(c3)OCO4)C=CC3C(=O)N(c4ccccc4)C(=O)C32)cc1 (stereo not given) | 1.57 | 1.19 | 0.477 | 1.04 | 1.02 | -0.146 | -0.726 | 0.545 | 0.881 | -1.72 (inactive) | 0.268 | -0.0997 (inactive) | -0.505 (inactive) | 0.629 (inactive) | -0.0824 (inactive) | 2.14 | 0.125 | -0.0945 | 1.04 | 0.397 |
| COC(=O)C1=C(C)[C@@H](O)[C@@H](C)[C@H](c2c(OC)c(OC)c(C)c(OC)c2OC)O1 | 0.174 | 0.113 | 0.132 | -1.27 | 0.194 | 0.236 | -0.485 | 0.475 | -0.611 | -0.0386 (inactive) | 0.0023 | -0.0219 (inactive) | 0.148 (inactive) | 2.18 (inactive) | 0.0745 (inactive) | 0.479 | -0.218 | 0.14 | 0.553 | 0.535 |
| CN1C(=O)C2C=CC(C(O)c3ccc(I)cc3)N(NC(=O)OC(C)(C)C)C2C1=O (stereo not given) | 0.131 | 1.25 | 0.739 | 0.974 | 0.669 | -0.0956 | -0.317 | -0.119 | 0.743 | 0.607 (inactive) | 0.0527 | 0.6 (inactive) | 0.155 (inactive) | -0.515 (inactive) | 0.699 (inactive) | 0.323 | 0.274 | -0.042 | 0.447 | -0.436 |
